The values that follow come from PubChem BioAssay (NCATS).

Structures are written as SMILES. Records with an inconclusive call do not appear. A call without a number means that no potency is given here. Unmarked numbers belong to inactive results. Calls of active or inactive are those of the source. Calls follow the shape of the dose curve; as a rule, active = well fitted inhibition curve with a large enough effect; inconclusive = small, poorly fitted or top-dose-only effect; inactive = flat fitted curve, though single readings scatter. Where a SMILES comes first, the peptide text is derived from it.

In this assay the test system is Zika virus NS2B-NS3 protease. Nature of the assay: Primary screen GU AMC qHTS for Zika virus inhibitors (AID 1347154). Also: nearly all actives have a fitted effect of over 70% in size. The conditions noted are these: Zika NS2B-NS3 unlinked protease, AMC fluorogenic substrate; series mostly up to 54.1 µM. The procedure, abridged:
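Unlinked Zika NS2B hydrophilic domain–NS3 protease complex at 25 nM in 10 mM Tris-HCl pH 8.0, 0.01% Tween 20, with an AMC peptide substrate. Fluorescence change (340/450 nm) over 15 min at room temperature, normalized to controls, fitted to 4-parameter Hill.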
Background: Quantitative high-throughput screening tests each substance at several concentrations.
Turning to `COC(=O)c1cc(Cl)ccc1OC`, the Potency result was “inactive”.

On to `C#Cc1ccc(-c2ccccc2F)cc1`, for which the Potency result is “inactive”.

Turning to `CC(=O)N(CC(O)CO)c1c(I)c(C(=O)NCCO)c(I)c(C(=O)NCC(O)CO)c1I` (stereo unspecified), the Potency result is “inactive”.

With `Cc1oc(-c2ccccc2)nc1CCC(=O)c1ccc(CC2SC(=O)NC2=O)cc1` (stereo unspecified), the Potency result was “inactive”.

As to `CCCN(CCC)C(=O)C(CCC(=O)OCCCN1CCN(CCOC(=O)Cc2c(C)n(C(=O)c3ccc(Cl)cc3)c3ccc(OC)cc23)CC1)NC(=O)c1ccccc1` (stereo unspecified), the Potency result was “inactive”.

As for `Nc1ccc(O)cc1`, the Potency result was “inactive”.

As for `CN1CCN(N)CC1`, the Potency entry was “inactive”.

As to `CN1C(CSCC(F)(F)F)Nc2cc(Cl)c(S(N)(=O)=O)cc2S1(=O)=O` (stereo unspecified), the Potency result was “inactive”.

In the case of `Cc1cccc(N(C)C(=S)Oc2ccc3c(c2)CCC3)c1`, the Potency entry was “inactive”.

For the compound `Cc1ncc(CO)c(CO)c1O`, the Potency result is “inactive”.

`CC(C)(C)C1CCC(CC2=C(O)c3ccccc3C(=O)C2=O)CC1` (stereo unspecified): the Potency result is “inactive”.

On to `CC1CN(c2cc3c(cc2F)c(=O)c(C(=O)O)cn3-c2ccc(F)cc2F)CCN1` (stereo unspecified), for which the activity change, negative = inhibition is -3.57% [at 4.99 µM].

As to `CC(=O)N[C@@H](CO)C(=O)N[C@@H](CC(=O)O)C(=O)N[C@@H](CCCCN)C(=O)N1CCC[C@H]1C(=O)O` (Ac-SDKP-OH), the Potency result was “inactive”.

Take `COC(=O)c1c(Cl)c(Cl)c(C(=O)OC)c(Cl)c1Cl`: the Potency entry was “inactive”.

Take `CCCCCCCCCCCCCCCCCCNC(=O)OC1CCN(C(=O)OC[C@H](COC(=O)N(Cc2cccc[n+]2CC)C(=O)c2ccccc2OC)OC)CC1`: the Potency entry is “inactive”.

With `O=C(CCOCCOCCOCCOCCC(=O)Nc1c(I)cc(I)c(C(=O)O)c1I)Nc1c(I)cc(I)c(C(=O)O)c1I`, the Potency entry is “inactive”.
